# From PubChem BioAssay
# HEK293 tox – cytotoxic compounds in HEK 293 cells; Potency, µM (highest dose often 115 µM), inactives show at the top dose activity change, negative = cytotoxicity, usual class: inhibitors; HEK 293 viability, ATP luminescence (CellTiter-Glo), 48-72 h; hit rate 6.6% among 94,000; AID 1345083; note: nearly all actives have a fitted effect of over 60% in size
#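 Cytotoxicity was scored by loss of ATP-coupled luminescence (CellTiter-Glo) in HEK 293 cells. Compound treatment ran 48 or 72 hr at 37 degree Celsius, 5% CO2, 95% humidity.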
# GPT2 inh – blocks human glutamate pyruvate transaminase 2; Q8TD30; Recombinant GPT2, coupled pyruvate oxidase/HRP Amplex Red fluorescence; Potency, µM (doses to about 57.7 µM), inactives show top-dose activity change, negative = inhibition, actives largely listed as inhibitors; hit rate 0.25% among 100,000; AID 1671188; note: nearly all actives have a fitted effect of over 60% in size
# Target sequence (Q8TD30 whole entry, looked up): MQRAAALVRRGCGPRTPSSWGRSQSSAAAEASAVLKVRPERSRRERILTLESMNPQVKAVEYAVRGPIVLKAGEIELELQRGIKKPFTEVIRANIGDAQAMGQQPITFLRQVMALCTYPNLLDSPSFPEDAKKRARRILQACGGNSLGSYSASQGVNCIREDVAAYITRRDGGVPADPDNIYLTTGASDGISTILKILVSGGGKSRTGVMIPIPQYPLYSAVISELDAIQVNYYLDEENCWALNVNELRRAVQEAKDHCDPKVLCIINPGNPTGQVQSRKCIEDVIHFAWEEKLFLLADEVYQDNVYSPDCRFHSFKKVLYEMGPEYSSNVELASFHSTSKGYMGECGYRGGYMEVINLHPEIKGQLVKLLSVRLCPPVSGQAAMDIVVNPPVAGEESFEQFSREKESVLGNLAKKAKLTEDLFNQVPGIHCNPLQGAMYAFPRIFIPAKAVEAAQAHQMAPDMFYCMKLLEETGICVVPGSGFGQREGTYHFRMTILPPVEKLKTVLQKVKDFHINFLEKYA
#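 Inhibition is scored from Amplex Red fluorescence generated when pyruvate oxidase and HRP act on pyruvate released by GPT2. Reactions contain 10ng/uL enzyme, 250uM a-KG and 2mM L-alanine and run 30 min at room temperature.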
# NIH3T3 tox – NIH 3T3 cell cytotoxicity; AID 1345082; hit rate 4.3% among 94,000; NIH 3T3 viability, CellTiter-Glo ATP luminescence, 48-72 h; Potency, µM (doses to about 96.7 µM), inactives show top-dose activity change, negative = cytotoxicity, usual class: inhibitors; note: nearly all actives have a fitted effect of over 55% in size
#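 First NIH 3T3 cells are plated at 400 cells/well; next compound is pinned in; then plates incubate 48 or 72 hr at 37 °C; finally CellTiter-Glo is added and luminescence read after 10 min.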
# hNpr1 antagonist – human Npr1 receptor antagonism. P16066. HEK293 hNpr1 GloSensor cGMP, ANP-stimulated luminescence. Potency, µM (series often up to 46.3 µM), without a hit: at the top dose activity change, negative = inhibition, most hits filed as inhibitors. hit rate 1.6% among 76,000. AID 1347048; calls by dose curve; note: nearly all actives have a fitted effect of over 60% in size
#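 Compound pre-incubated 30 min at room temperature on GloSensor-loaded HEK293 cells stably carrying hNpr1 and the pGS-40F cGMP biosensor. Stimulation uses hNppA at 0.1 nM final; luminescence is taken at baseline and 20 min post-agonist.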
# FLuc inh – blocks purified firefly luciferase enzyme activity. AID 1347043. hit rate 2.5% among 76,000. purified P. pyralis luciferase, luminescence, biochemical. Potency, µM (highest dose often 115 µM), usual class: inhibitors. P08659; note: nearly all actives have a fitted effect of over 65% in size
#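 Cell-free enzyme assay, 10nM P. pyralis luciferase, luciferin and ATP each at 10uM. Inhibition profiled over a 6-point titration, read as luminescence.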
# Active calls of the source: *; i = inactive; ? = inconclusive; . = no result shown; [ ] = dose if it differs, or a comment. An excerpt weighted towards active compounds, which were near 10% of everything screened. Unless noted, calls come from the whole dose curve; as a rule, active = well fitted curve in the direction sought with a large enough effect; inconclusive = small, poorly fitted or top-dose-only effect, or another doubt; inactive = no such curve, though single readings can be large; an effect the other way counts as inactive or inconclusive. % is set by controls: 0 for no effect and ±100 for the full control effect; potency is the fitted concentration of half-maximal effect.
SMILES,HEK293 tox,GPT2 inh,NIH3T3 tox,hNpr1 antagonist,FLuc inh
O=C(NCc1ccccn1)c1ccc2nc(-c3cccnc3Cl)oc2c1,?,4%,?,.,.
Cc1oc(-c2cccc(C(F)(F)F)c2)nc1CN(C)Cc1cnn(C)c1,?,-22%[11.5 µM],-30%,-1%,i
Cn1nc(C(=O)N2CCCN(c3cc(-c4ccc(Cl)cc4)[nH]n3)CC2)c2ccccc21,40µM*,?,?,-27%,i
COCC(=O)N1CCCC(C(=O)N2CCC(N3Cc4cccn4C3=O)CC2)C1 (stereo unspecified),0%,i,i,.,.
CC(C)(C)C(=O)N1CCN(C(=O)c2nc3cccnc3n(CCc3ccccc3)c2=O)CC1,-8%,i,-25%,.,.
O=C(Cc1c[nH]c2ncc(-c3cccc(F)c3)cc12)NCc1cccnc1,71µM*,1%[88.5 µM],?,?,i
COCCCn1c(=O)c(C(=O)N2CCN([S+](=O)([O-])c3cccc(OC)c3)CC2)nc2cccnc21,1%,-7%,-7%,.,.
Cc1nn(-c2ccc(C(C)(C)C)cc2)c(C)c1[C@@H]1C=C[C@@H](NCc2ccco2)C1,11µM*,4%[88.5 µM],?,-30%[70.6 µM],50µM*
CN1CC(=O)N(c2ccccc2F)Cc2c(NCCc3ccc(Cl)cc3)ncnc21,45µM*,-9%,40µM*,-15%,i
CC(C)(C)NC(=O)NCc1nnc2n1C(C(=O)NCc1ccc(F)cc1)CC2 (stereo unspecified),-14%,4%,-22%,.,.
COc1ccc(-c2ccc3ncc(Nc4ccnc(N5CCOCC5)c4)n3n2)cn1,28µM*,3%[88.5 µM],22µM*,3%[70.6 µM],i
Clc1ccc(-c2cnc([C@@H]3COCCN3CC3CC3)[nH]2)s1,89µM*,2%[88.5 µM],?,-5%[70.6 µM],i
COc1cccc(N2C(=O)NC(=NC3CCCC3)C23CCN(CC2CCCCC2)C3)c1 (stereo unspecified),?,i,32µM*,.,.
COc1ccc(-c2cc3c(=O)n(CCNC(=O)c4ccccn4)ccn3n2)cc1,-27%,-19%,-27%,-11%,7.9µM*
Cc1noc(C)c1-c1cc2c(cc(C)n2C)c(NC2CCN(C)CC2)n1,?,i,?,-2%[70.6 µM],i
O=C1NC2(CCCN(Cc3ccc(OC(F)(F)F)cc3)C2)COc2ccccc21 (stereo unspecified),?,i,?,-7%,i
Cn1cccc1C(=O)N1CCC(N2C(=O)C3(CCCC3)C2c2ccccc2)CC1 (stereo unspecified),45µM*,-8%,-30%,-2%,i
COc1c(C)cnc(Cn2c(-c3ccccc3)nc(C)c(CCO)c2=O)c1C,?,i,45µM*,1%,i
c1ccc(-c2ccccc2CN[C@@H]2C[C@@H]3CO[C@H](c4ccccc4)C[C@@H]3C2)cc1,?,.,18µM*,.,.
COc1ccc(CNc2ncnc3c2CN(C2CCCNC2)C(=O)CN3C)cc1OC (stereo unspecified),5%,?,-8%,.,.
CCNC(=O)NC1(CC2CC2)CCN(C(=O)NCCc2ccccc2)CC1,-22%,-13%,-19%,.,.
Cc1nn2c(c1-c1ccccc1Oc1ccccc1)N(C(=O)c1cccc(C#N)c1)CCC2,71µM*,4%[88.5 µM],?,-19%[70.6 µM],i
O=C(NC1CCCCC1)N1Cc2[nH]cnc2C[C@H]1c1nc(-c2ccccc2)no1,?,3%[88.5 µM],28µM*,-16%[70.6 µM],45µM*
CN(C)c1ccc2ncc(Nc3cc(F)cc(N4CCOCC4)c3)n2n1,?,i,?,2%[70.6 µM],?
Cc1noc(C)c1[S+](=O)([O-])NC1CCN(C(=O)c2ccc(-c3cccs3)cc2)CC1,?,2%,?,.,.
CC(C)n1c(C2CCCN(C(=O)Cc3ccccc3)C2)nn(C)c1=O (stereo unspecified),?,i,?,.,.
COc1cccc(NC(=O)[C@@H]2C[C@@H](c3cccc(C(F)(F)F)c3)N(C)C2)c1,100µM*,-6%[88.5 µM],79µM*,-20%[70.6 µM],i
O=C(NCc1ccccc1)c1cnc2n1CCN(Cc1ccc(F)cc1)CC2,28µM*,i,?,-11%[70.6 µM],i
O=C(Nc1ccc(F)c(F)c1)N1CCc2c(c3ccccc3n2CC2CC2)C1,13µM*,-15%,?,-25%,i
CCOc1ccccc1C(=O)NC1CCCN(c2cc(-c3ccc(Cl)cc3)[nH]n2)C1 (stereo unspecified),20µM*,i,16µM*,-16%,?
